The record followed here is PubChem BioAssay AID1835 (Johns Hopkins Ion Channel Center, 2009).

The campaign covered roughly 2,400 compounds. About 750 (31%) were called active. The list shows a part of the results. Values without a mark were called inactive.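 How the source made its calls: active means median signal gain over dofetilide-blocked control wells reaching their mean plus 3 SD, so readout 1 at least 0; inactive means the rest.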

Sequence of Voltage-gated inwardly rectifying potassium channel KCNH2 (Homo sapiens) (Q12809 whole entry, looked up): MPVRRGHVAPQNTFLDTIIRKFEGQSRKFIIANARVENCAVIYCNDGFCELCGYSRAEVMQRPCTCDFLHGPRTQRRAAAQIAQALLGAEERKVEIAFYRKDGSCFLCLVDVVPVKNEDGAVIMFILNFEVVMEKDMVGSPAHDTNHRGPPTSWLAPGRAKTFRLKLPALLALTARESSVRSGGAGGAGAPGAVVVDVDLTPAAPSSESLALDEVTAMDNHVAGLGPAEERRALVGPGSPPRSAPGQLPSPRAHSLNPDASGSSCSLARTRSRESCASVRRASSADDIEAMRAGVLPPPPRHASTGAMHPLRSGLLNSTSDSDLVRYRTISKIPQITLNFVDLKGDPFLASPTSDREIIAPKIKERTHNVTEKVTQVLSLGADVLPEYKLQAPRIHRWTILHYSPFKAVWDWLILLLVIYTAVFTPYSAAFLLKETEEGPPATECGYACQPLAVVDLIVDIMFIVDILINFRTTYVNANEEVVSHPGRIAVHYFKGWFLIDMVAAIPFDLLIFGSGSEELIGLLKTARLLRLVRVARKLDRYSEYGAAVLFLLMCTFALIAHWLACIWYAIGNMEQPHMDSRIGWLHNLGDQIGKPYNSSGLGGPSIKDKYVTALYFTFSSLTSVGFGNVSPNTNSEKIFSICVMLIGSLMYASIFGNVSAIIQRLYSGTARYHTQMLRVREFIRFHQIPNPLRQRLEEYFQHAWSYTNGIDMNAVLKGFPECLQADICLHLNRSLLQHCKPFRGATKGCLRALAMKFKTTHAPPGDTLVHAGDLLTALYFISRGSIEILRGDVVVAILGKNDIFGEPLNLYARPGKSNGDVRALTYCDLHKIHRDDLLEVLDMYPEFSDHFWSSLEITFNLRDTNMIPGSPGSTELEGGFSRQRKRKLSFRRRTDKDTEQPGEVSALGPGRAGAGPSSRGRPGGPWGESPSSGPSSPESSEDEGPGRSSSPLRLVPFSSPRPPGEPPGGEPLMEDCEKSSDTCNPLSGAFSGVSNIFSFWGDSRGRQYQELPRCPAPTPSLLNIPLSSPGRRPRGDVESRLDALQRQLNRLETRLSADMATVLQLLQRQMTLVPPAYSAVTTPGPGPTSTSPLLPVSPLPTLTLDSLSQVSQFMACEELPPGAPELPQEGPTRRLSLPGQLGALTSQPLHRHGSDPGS

This test addresses Voltage-gated inwardly rectifying potassium channel KCNH2 (Homo sapiens) (UniProt Q12809). Put plainly: hERG protection against dofetilide inhibition, confirmation, cell-based, thallium flux, duplicate retest, dofetilide IC70 (AID 1835). Particulars: hERG cell line, FluxOR thallium flux, dofetilide-blocked; at 10 µM; active compounds read high. In general terms: Block of hERG is tested as a sign of cardiac risk.
`O=C(O)c1cc(NN=C2c3ccccc3-c3ccccc32)ccc1Cl`: the activity increase over dofetilide control, less the hit threshold is -4%.

Regarding `C=CCNc1sc(C(=O)C(C)(C)C)c(N)c1C#N`, the activity increase over dofetilide control, less the hit threshold was -14%.

`CC(C)(C)NC(=O)C(=O)NNC(=O)COc1ccccc1`: the activity increase over dofetilide control, less the hit threshold is -4%.

Turning to `COc1ccc(C(=O)O)cc1S(=O)(=O)Nc1cccc(C(F)(F)F)c1`, the activity increase over dofetilide control, less the hit threshold is -4%.

For the compound `O=C(NC(=S)Nc1cc(C(F)(F)F)ccc1N1CCOCC1)c1ccco1`, the activity increase over dofetilide control, less the hit threshold is 10% (active).

Regarding `S=c1nc(C2CCCCC2)n(-c2ccccc2)[nH]1`, the activity increase over dofetilide control, less the hit threshold is 24% (active).

For `O=C(Nc1ccc(Cl)c(-c2nc3ccccc3[nH]2)c1)c1cccnc1`, the activity increase over dofetilide control, less the hit threshold is -43%.

As to `CCOC(=O)C1=NN(C(=O)c2cccc(Br)c2)C(O)(C(C)(C)C)C1` (centres undefined), the activity increase over dofetilide control, less the hit threshold was 79% (active).

With `O=C(NCCOC(=O)c1ccc([N+](=O)[O-])cc1)c1cccnc1`, the activity increase over dofetilide control, less the hit threshold is -4%.

For `O=C(COc1ccccc1)Nc1ccc(S(=O)(=O)Nc2ccccn2)cc1`, the activity increase over dofetilide control, less the hit threshold is -18%.

With `CCN(Cc1ccccc1)C(=S)NC(=O)c1ccccc1Br`, the activity increase over dofetilide control, less the hit threshold is 47% (active).

In the case of `CCN1C(=O)c2cccc3c(S(=O)(=O)NCC4CCCO4)ccc1c23` (centres undefined), the activity increase over dofetilide control, less the hit threshold was -22%.

For the compound `Cc1ccc(C(C)NC(=O)c2cccs2)cc1C` (centres undefined), the activity increase over dofetilide control, less the hit threshold was -21%.

As for `COc1ccc(-c2nc(=S)c3ccc4ccccc4c3[nH]2)cc1`, the activity increase over dofetilide control, less the hit threshold is 76% (active).

Take `COC(=O)c1ccc(NC(=O)COC(=O)C2CC(=O)N(Cc3ccccc3)C2)cc1` (centres undefined): the activity increase over dofetilide control, less the hit threshold was -29%.

For the compound `COC(=O)Oc1ccc(/C=C/C(=O)OC(C)C)cc1OC(=O)OC`, the activity increase over dofetilide control, less the hit threshold is 2% (active).

Turning to `CC(C)(C)NC(=O)C(=O)NNC(=O)c1cccc(Br)c1`, the activity increase over dofetilide control, less the hit threshold is 35% (active).

Take `CCOC(=O)CN1C(=O)SC(Nc2ccc(C)cc2)C1=O` (centres undefined): the activity increase over dofetilide control, less the hit threshold is -10%.

Consider `Cc1ccc(NC(=O)C(=O)NNC(=O)c2cccs2)cc1`, for which the activity increase over dofetilide control, less the hit threshold is 74% (active).

`COC(=O)c1sccc1NC(=O)CSc1ccccc1NS(=O)(=O)c1cc(Cl)ccc1Cl`: the activity increase over dofetilide control, less the hit threshold was -3%.

Consider `CNC(=S)N/N=C/c1cc(Br)cc(Br)c1O`, for which the activity increase over dofetilide control, less the hit threshold was -3%.

Consider `CCOc1ccccc1NC(=O)C(=O)CC(=O)c1cccc(OC)c1`, for which the activity increase over dofetilide control, less the hit threshold was 7% (active).

`Cc1cc(NC(=O)CSc2nnc(Nc3ccccc3)s2)no1`: the activity increase over dofetilide control, less the hit threshold is -11%.

In the case of `Cc1ccc(C(=O)NC(=S)N2CCN(c3cc(C)ccc3C)CC2)cc1`, the activity increase over dofetilide control, less the hit threshold was -3%.

As to `COc1ccc(C(=O)CC(=O)C(=O)Nc2ccc(C)c(Cl)c2)cc1`, the activity increase over dofetilide control, less the hit threshold was 0%.

Turning to `Cn1ccnc1C(O)c1cccc(OCc2ccccc2)c1` (centres undefined), the activity increase over dofetilide control, less the hit threshold was -10%.

Turning to `CCOC(=O)Cc1csc(NC(=S)NC(=O)c2ccccc2C)n1`, the activity increase over dofetilide control, less the hit threshold was 3% (active).

Regarding `N=c1sccn1CC(=O)Nc1ccccc1Cc1ccccc1`, the activity increase over dofetilide control, less the hit threshold is -7%.

With `CCOC(=O)N1CCN(C(=O)CN(c2ccc(OCC)cc2)S(C)(=O)=O)CC1`, the activity increase over dofetilide control, less the hit threshold was -19%.

Regarding `O=C(NC(=S)NCc1ccccc1)c1cccs1`, the activity increase over dofetilide control, less the hit threshold is 23% (active).

Regarding `CC(C)NC(=S)NNc1nc2ccccc2s1`, the activity increase over dofetilide control, less the hit threshold was -9%.

Take `Cc1cc(-c2csc3nc[nH]c(=S)c23)cc(C)c1C`: the activity increase over dofetilide control, less the hit threshold was 14% (active).

In the case of `COc1ccc(C(=O)NC(=S)NCCO)cc1Br`, the activity increase over dofetilide control, less the hit threshold was -17%.

As for `CCCCn1c(=S)[nH]c2ccccc2c1=O`, the activity increase over dofetilide control, less the hit threshold is 3% (active).

Turning to `CCC(C)(C(=O)NC1CCCC1)N(Cc1ccco1)C(=O)c1ccccn1` (centres undefined), the activity increase over dofetilide control, less the hit threshold was -13%.

As for `O=C1Nc2ccc(Br)cc2C1Cc1ccccc1F` (centres undefined), the activity increase over dofetilide control, less the hit threshold was -17%.

With `CCOc1ccc(N=Nc2ccc(O)c3ncccc23)cc1`, the activity increase over dofetilide control, less the hit threshold is 0%.

For the compound `Cc1ccc(N=Nc2ccc(O)c3ncccc23)cc1`, the activity increase over dofetilide control, less the hit threshold was 40% (active).

For `CC1CCCC(C)N1S(=O)(=O)c1ccc(NC(=O)CCn2cnc3ccccc3c2=O)cc1` (centres undefined), the activity increase over dofetilide control, less the hit threshold is -12%.

In the case of `C=CCN1C(=O)C(Cc2ccc(OCC)cc2)SC1=Nc1ccc(C(=O)O)cc1` (centres undefined), the activity increase over dofetilide control, less the hit threshold is -11%.

Turning to `COCCN1C(=O)c2oc3cc(C)c(C)cc3c(=O)c2C1c1ccc(O)cc1` (centres undefined), the activity increase over dofetilide control, less the hit threshold is -7%.

As for `COCCn1c(=S)[nH]c2sc3c(c2c1=O)CCC(C)C3` (centres undefined), the activity increase over dofetilide control, less the hit threshold was 44% (active).

For `CN(Cc1cnn(C)c1)C(=O)C1CCC(=O)N(Cc2cccc(C(F)(F)F)c2)C1` (centres undefined), the activity increase over dofetilide control, less the hit threshold was -10%.

Regarding `Nc1cccc2c1C(=O)N(CC(=O)NC13CC4CC(CC(C4)C1)C3)C2=O`, the activity increase over dofetilide control, less the hit threshold was -9%.

For the compound `Cc1ccc(-c2onc3ccc(Cl)cc23)cc1`, the activity increase over dofetilide control, less the hit threshold was 0%.

Regarding `S=c1[nH]c2ccccc2n2cccc12`, the activity increase over dofetilide control, less the hit threshold is -4%.

Regarding `O=C(N/N=C/c1cccs1)C(=O)Nc1cccc(Cl)c1`, the activity increase over dofetilide control, less the hit threshold was -6%.

For the compound `COc1ccc(/C=C/C(=O)Nc2ccccc2C(=O)O)cc1OC`, the activity increase over dofetilide control, less the hit threshold is 18% (active).

`CC(NC(=O)c1ccncc1)C(C)(C)C` (centres undefined): the activity increase over dofetilide control, less the hit threshold was -4%.

On to `Cc1[nH]c(=S)sc1Cc1ccc(Cl)c(Cl)c1`, for which the activity increase over dofetilide control, less the hit threshold was -12%.

Take `CCOc1ccc(C(=O)Nc2ccccc2C(=O)O)cc1`: the activity increase over dofetilide control, less the hit threshold was 3% (active).

As for `c1ccc2oc(-c3ccn[nH]3)cc2c1`, the activity increase over dofetilide control, less the hit threshold is -10%.

As to `CCCCNC(=O)COC(=O)c1ccc(NC(C)=O)cc1`, the activity increase over dofetilide control, less the hit threshold was -18%.

As to `CCc1ccc(OCC(=O)Nc2ncn[nH]2)cc1`, the activity increase over dofetilide control, less the hit threshold was -29%.

For the compound `Cc1ccc(C)c(/C=C/C(=O)c2ccccc(=O)c2O)c1`, the activity increase over dofetilide control, less the hit threshold was -3%.

Take `O=C1N(CN2CCN(Cc3ccccc3)CC2)c2ccccc2C12OCCCO2`: the activity increase over dofetilide control, less the hit threshold is -4%.

Turning to `Cc1ccc(C(=O)N/N=C(/CC(=O)c2cccs2)C(F)(F)F)cc1`, the activity increase over dofetilide control, less the hit threshold was 3% (active).

As for `Cc1ccc(-n2nc3ccc(N)cc3n2)c(C)c1`, the activity increase over dofetilide control, less the hit threshold is -28%.

`O=C(Nc1ccccc1C(=O)O)c1cccc(NC(=O)c2ccco2)c1`: the activity increase over dofetilide control, less the hit threshold is -3%.

Turning to `Cc1ccccc1NP(=O)(c1ccccc1)c1nc2ccccc2s1` (centres undefined), the activity increase over dofetilide control, less the hit threshold is -8%.

Regarding `N#C/C(=C\c1ccc(-c2ccccc2Cl)o1)C(=O)Nc1nc2ccccc2s1`, the activity increase over dofetilide control, less the hit threshold is -6%.

With `Cc1ccc(OCc2ccoc2C(=O)O)cc1C`, the activity increase over dofetilide control, less the hit threshold was 11% (active).

Take `O=C(CC1CCCC1)Nc1ccc2c(c1)CCC2`: the activity increase over dofetilide control, less the hit threshold is -5%.

As to `C=CCn1c(O)c(N=NC(=S)Nc2ccc(OC)cc2)c2ccccc21`, the activity increase over dofetilide control, less the hit threshold is 4% (active).

As to `Cc1cccc(NC(=O)CN2C(=O)S/C(=C\c3ccc(-c4cccc(C(=O)O)c4C)o3)C2=O)c1`, the activity increase over dofetilide control, less the hit threshold is 71% (active).

Regarding `S=C(N/N=C/c1ccc(Cl)cc1)N1CCOCC1`, the activity increase over dofetilide control, less the hit threshold is -47%.

Take `CC(C)Cc1nnc(NC(=O)Cc2ccccc2[N+](=O)[O-])s1`: the activity increase over dofetilide control, less the hit threshold was -5%.

`CCc1ccc(C(=O)NNC(=O)c2ccc(=O)n(C)n2)cc1`: the activity increase over dofetilide control, less the hit threshold is -5%.

`OCCN1CCN(c2ncnc3c2sc2nc(N4CCOCC4)c4c(c23)CCC4)CC1`: the activity increase over dofetilide control, less the hit threshold was -27%.

Regarding `Cc1ccc(NC(=O)c2ccc3c(c2)OCO3)cc1Cl`, the activity increase over dofetilide control, less the hit threshold is -10%.

Turning to `NC(=O)C1CCN(C(=O)CC(c2ccccc2)c2ccccc2)CC1`, the activity increase over dofetilide control, less the hit threshold was -17%.

In the case of `Cc1ccc(C2=NN(C(=O)CCCC(=O)O)C(c3ccc4c(c3)OCO4)C2)cc1` (centres undefined), the activity increase over dofetilide control, less the hit threshold is -23%.

As to `CC(Sc1n[nH]c(=O)[nH]c1=O)C(=O)OCc1ccccc1` (centres undefined), the activity increase over dofetilide control, less the hit threshold was -11%.

As for `OC(CCN1CCOCC1)c1ccccc1` (centres undefined), the activity increase over dofetilide control, less the hit threshold is -20%.

Turning to `O=C(NC(=S)N1CCN(c2ccc(F)cc2)CC1)c1cccs1`, the activity increase over dofetilide control, less the hit threshold is 25% (active).

Regarding `COC(=O)n1c(=S)oc2cc(Cl)ccc21`, the activity increase over dofetilide control, less the hit threshold was -13%.

Take `CCC1SC2=NC(C)=C(C(=O)OC)C(c3ccc(C(=O)OC)cc3)N2C1=O` (centres undefined): the activity increase over dofetilide control, less the hit threshold is -1%.

Regarding `O=C(NC(=S)N1CCN(C/C=C/c2ccccc2)CC1)c1ccc(Cl)nc1`, the activity increase over dofetilide control, less the hit threshold was -7%.

For the compound `O=C(O)c1cc(/C=N\O)ccc1OCc1ccccc1`, the activity increase over dofetilide control, less the hit threshold is -9%.

Consider `CNC(=O)COC(=O)c1cccc(S(=O)(=O)N2CCN(c3ccc(F)cc3)CC2)c1`, for which the activity increase over dofetilide control, less the hit threshold was -20%.

For the compound `COc1cc(/C=C2/C(=O)NN(c3ccc(Cl)c(Cl)c3)C2=O)cc([N+](=O)[O-])c1O`, the activity increase over dofetilide control, less the hit threshold was -1%.

Consider `Cn1c(=O)c(Sc2ccccc2)c(O)c2ccccc21`, for which the activity increase over dofetilide control, less the hit threshold was 2% (active).

Take `CC(=O)CSc1ncnc2sc3c(c12)CCC(C)C3` (centres undefined): the activity increase over dofetilide control, less the hit threshold was 72% (active).

As to `CCCCC1C2=C(CCCC2=O)OC2=C1C(=O)CCC2`, the activity increase over dofetilide control, less the hit threshold is -13%.
